This experiment concerns NCI-H1944. The experiment can be described thus: normalised cell viability (NPI; 0 = phenylarsine oxide control, 1 = DMSO control) (fraction of DMSO control); NCI-H1944 is a non-small cell lung cancer line; higher = more viable cells (less compound toxicity). To be noted: 6 days.
The mark [1] stands for this setting: glucocorticoid arm: hydrocortisone 2.75 uM co-treatment, compound 1 µM.
Where [2] appears, read: glucocorticoid arm: hydrocortisone 2.75 uM co-treatment, compound 5 µM.
The mark [3] stands for this setting: glucocorticoid arm: hydrocortisone 2.75 uM pre-treated 2 days and continued, compound 1 µM.
Setting [4] is: glucocorticoid arm: hydrocortisone 2.75 uM pre-treated 2 days and continued, compound 5 µM.
[5] abbreviates: glucocorticoid arm: vehicle, compound 1 µM.
The mark [6] stands for this setting: glucocorticoid arm: vehicle, compound 5 µM.

Where a name gives a salt, the structure may show the parent alone. ± gives the standard deviation of the averaged measurements. Whole data set: some 1,900 compounds, median “normalised cell viability (NPI; 0 = phenylarsine oxide control, 1 = DMSO control)” near 1, cut for the lowest 2% near 0.039. What follows is part of a selection rich in the lowest values, with near analogues and random picks from the rest.
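Note: CTB read-out in 384-well plates, triplicate wells, NPI normalised per plate against 1 µM phenylarsine oxide (0) and 0.1% DMSO (1) controls.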

In the case of `COc1cc2c(cc1OC)[C@@H](c1ccccc1)CN(C)CC2`, the normalised cell viability runs as follows: under setting [1], 0.9913 ± 0.006; under setting [2], 1.023 ± 0.0058; under setting [3], 1.02 ± 0.011; under setting [4], 1.01 ± 0.019; under setting [5], 0.9883 ± 0.0015; under setting [6], 0.9863 ± 0.0055.
Take `Nc1nc(N)c(N=O)c(OCC2CCCCC2)n1`: the normalised cell viability was 1.02 ± 0.011 under setting [1]; 1.05 ± 0.017 under setting [2]; 1.037 ± 0.0058 under setting [3]; 1.023 ± 0.0058 under setting [4]; 1 under setting [5]; 0.978 ± 0.019 under setting [6].
Regarding `Clc1ccc(C2(c3ccc(-c4cn[nH]c4)cc3)CCNCC2)cc1`, the normalised cell viability runs as follows: under setting [1], 0.968 ± 0.012; under setting [2], 0.9977 ± 0.0021; under setting [3], 0.975 ± 0.011; under setting [4], 1.006 ± 0.0075; under setting [5], 0.9947 ± 0.0051; under setting [6], 0.939 ± 0.015.
For `CC(C)NCC(O)c1ccc(O)c(O)c1` (racemic) [(±)-Isoproterenol hydrochloride], the normalised cell viability worked out at 1.01 ± 0.011 under setting [1]; 1.03 ± 0.042 under setting [2]; 1.01 under setting [3]; 1.04 ± 0.064 under setting [4]; 0.99967 ± 0.00058 under setting [5]; 1.02 ± 0.021 under setting [6].
For the compound `N[C@@H](CCCC(=O)O)C(=O)O` [L-2-aminoadipic acid], the normalised cell viability runs as follows: under setting [1], 0.9947 ± 0.0055; under setting [2], 0.991 ± 0.015; under setting [3], 0.997 ± 0.013; under setting [4], 0.97 ± 0.018; under setting [5], 0.979 ± 0.014; under setting [6], 0.9823 ± 0.0067.
For `O=C(NC1CCNCC1)c1n[nH]cc1NC(=O)c1c(Cl)cccc1Cl`, the normalised cell viability stood at 0.225 ± 0.03 under setting [1]; 0.0298 ± 0.0013 under setting [2]; 0.349 ± 0.039 under setting [3]; 0.149 ± 0.015 under setting [4]; 0.0396 ± 0.029 under setting [5]; 0.0072 ± 0.00086 under setting [6].
In the case of `NC(=O)Nc1cc(-c2cccc(F)c2)sc1C(=O)N[C@H]1CCCNC1`, the normalised cell viability under setting [1] was 0.65 ± 0.013; the normalised cell viability under setting [2] was found to be 0.45 ± 0.024; the normalised cell viability under setting [3] was 0.93 ± 0.021; the normalised cell viability under setting [4] turned out to be 0.7733 ± 0.0071; the normalised cell viability under setting [5] came out at 0.338 ± 0.012; the normalised cell viability under setting [6] was 0.158 ± 0.015.
With `CN1CCN(C(=O)c2cc3cc(Cl)ccc3[nH]2)CC1`, the normalised cell viability amounted to 1.027 ± 0.0058 under setting [1]; 1.023 ± 0.0058 under setting [2]; 1.013 ± 0.0058 under setting [3]; 1.03 ± 0.021 under setting [4]; 1.007 ± 0.0058 under setting [5]; 1.01 ± 0.01 under setting [6].
Regarding `Cc1[nH]c(/C=C2\C(=O)Nc3ccc(S(=O)(=O)N(C)c4cccc(Cl)c4)cc32)c(C)c1C(=O)N1CCN(C)CC1`, the normalised cell viability reads like this: under setting [1], 0.9913 ± 0.0072; under setting [2], 0.986 ± 0.012; under setting [3], 1.003 ± 0.0058; under setting [4], 0.989 ± 0.014; under setting [5], 0.969 ± 0.01; under setting [6], 0.849 ± 0.036.
As for `CN1CCCN(C(=O)c2cccc(-c3ccc(/C=C4/C(=O)Nc5ccc(Cl)cc54)o3)c2)CC1`, the normalised cell viability is 0.717 ± 0.032 under setting [1]; 0.214 ± 0.24 under setting [2]; 0.937 ± 0.021 under setting [3]; 0.887 ± 0.059 under setting [4]; 0.282 ± 0.017 under setting [5]; 0.00113 ± 0.00047 under setting [6].
With `NC1(Cc2ccc(Cl)cc2)CCN(c2ncnc3[nH]ccc23)CC1`, the normalised cell viability runs as follows: under setting [1], 0.901 ± 0.034; under setting [2], 0.602 ± 0.08; under setting [3], 0.934 ± 0.014; under setting [4], 0.68 ± 0.045; under setting [5], 0.9813 ± 0.0087; under setting [6], 0.827 ± 0.068.
In the case of `CC1(C)CCC(NC(=O)[C@@H](N)CCC(=O)O)CC1`, the normalised cell viability is 0.979 ± 0.013 under setting [1]; 0.975 ± 0.016 under setting [2]; 0.999 ± 0.011 under setting [3]; 0.982 ± 0.046 under setting [4]; 0.9703 ± 0.0085 under setting [5]; 0.985 ± 0.012 under setting [6].
As to `CC(C)(C)c1ccc(C(O)CCCN2CCC(C(O)(c3ccccc3)c3ccccc3)CC2)cc1` (stereo not drawn) [Terfenadine], the normalised cell viability under setting [1] worked out at 0.997 ± 0.0027; the normalised cell viability under setting [2] was found to be 0.9833 ± 0.0051; the normalised cell viability under setting [3] came out at 1.03 ± 0.017; the normalised cell viability under setting [4] came out at 1.03 ± 0.017; the normalised cell viability under setting [5] is 0.9927 ± 0.006; the normalised cell viability under setting [6] stood at 0.0387 ± 0.043.

Source of the values: the supplement of paper PMC8285479.
